Screening data from PubChem BioAssay.
BAZ2B inh – blocks human BAZ2B | 360,000 tested, 4.4% active | Q9UIF8 | Potency, µM (series often up to 114 µM), most hits filed as inhibitors | AlphaScreen BAZ2B-H3K14Ac peptide displacement; further: nearly all actives have a fitted effect of over 60% in size
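Protein-peptide AlphaScreen: BAZ2B 50 nM, b-H3K14Ac 50 nM, 1x PBS pH 7.4 + 0.01% Tween-20. Preincubation 30 min RT; cpd 30 min RT (top 110 uM); beads 20 min RT, light-protected.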
HP1b binding inh – HP1-beta chromodomain-methylated histone interaction inhibition; P83916; AlphaScreen HP1-beta / biotin-H3K9me3 peptide binding; Potency, µM (titrated, usually from 114 µM), usual class: inhibitors; 390,000 tested, 0.56% active; AID 540317; further: nearly all actives have a fitted effect of over 70% in size
Target sequence (P83916 whole entry, looked up): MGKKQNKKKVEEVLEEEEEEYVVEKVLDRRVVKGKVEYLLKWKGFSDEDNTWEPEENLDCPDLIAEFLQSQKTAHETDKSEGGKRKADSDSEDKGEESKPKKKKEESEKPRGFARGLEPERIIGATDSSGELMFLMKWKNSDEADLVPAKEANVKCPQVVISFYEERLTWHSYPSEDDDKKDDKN
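HP1-beta protein (50 nM final) preincubated 30 min at room temperature with biotinylated H3(1-18)K9me3 peptide (50 nM) in PBS pH 7.4, 0.01% Tween-20, then compound added for 30 min. AlphaScreen streptavidin donor/nickel chelate acceptor beads (10 ug/mL final), 30 min dark, luminescence read.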
12-LOX inh – inhibitors of human 12S-lipoxygenase ALOX12 | 580,000 tested, 1.1% active | Potency, µM (top dose mostly 108 µM), usual class: inhibitors | purified 12hLO, xylenol orange hydroperoxide absorbance | P18054
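Purified human 12hLO (150 nM final) in 25 mM Hepes, 0.01% Triton X-100, pH 7.0 was preincubated 15 min at room temperature with compound. Then 40 uM arachidonic acid was added, 30 min. Hydroperoxide was read by Fe-XO absorbance ratio 573/405 nm.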
JMJD2A Tudor – JMJD2A Tudor domain (human) inhibition | O75164 | AlphaScreen JMJD2A-Tudor / H3K4me3 peptide binding | Potency, µM (highest dose often 114 µM), actives largely listed as inhibitors | 390,000 tested, 4.4% active; further: nearly all actives have a fitted effect of over 50% in size
PLK1 PBD inh – blocks phosphopeptide binding to human PLK1 polo-box domain; P53350; Plk1 PBD binding of FITC phosphopeptide, fluorescence polarization; Potency, µM, most hits filed as inhibitors; 360,000 tested, 2.8% active; further: series mostly up to about 57 µM; nearly all actives have a fitted effect of over 65% in size
G9a inh – blocks human histone lysine methyltransferase G9a. Q96KQ7. G9a H3K9 monomethylation, AlphaScreen, 2 h. Potency, µM (top dose mostly 102 µM), usual class: inhibitors. 350,000 tested, 8.8% active. AID 504332; further: nearly all actives have a fitted effect of over 75% in size
Target sequence (Q96KQ7 913-1193 limits assumed): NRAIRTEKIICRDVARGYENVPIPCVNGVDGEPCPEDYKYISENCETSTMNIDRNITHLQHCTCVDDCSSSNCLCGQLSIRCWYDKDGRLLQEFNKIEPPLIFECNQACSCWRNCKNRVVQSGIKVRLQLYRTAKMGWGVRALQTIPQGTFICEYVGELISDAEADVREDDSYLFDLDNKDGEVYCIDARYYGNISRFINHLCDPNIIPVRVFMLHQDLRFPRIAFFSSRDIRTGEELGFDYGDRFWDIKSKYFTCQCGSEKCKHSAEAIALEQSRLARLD
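Readings reflect AlphaScreen signal from monomethyl-H3K9 antibody detection. HMT at 20 nM; substrate b-H3K9 500 nM; cofactor SAM 20 uM; 2 h RT reaction; compounds tested as titrations in qHTS with 15 min preincubation.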
Each line names hits and unclear results; the compound was inactive in the other large screens. This is a sample that favours compounds with a hit; in the whole collection about 9% have one here. The call rests on the fitted dose curve; in most records, active means well fitted curve in the direction sought with a large enough effect; inconclusive means small, poorly fitted or top-dose-only effect, or another doubt; inactive means no such curve, though single readings can be large; an effect the other way counts as inactive or inconclusive.

CC(C)NC(=O)N1CCC(c2noc(-c3ccccc3)n2)C1 (centres undefined)	none (no result: BAZ2B inh, HP1b binding inh, JMJD2A Tudor, PLK1 PBD inh, G9a inh)
Cc1cc(Br)ccc1-n1[nH]c(C)c(C=Nc2cccc3nsnc23)c1=O	BAZ2B inh inconclusive, PLK1 PBD inh 26.7µM, G9a inh inconclusive
Cc1cc(=O)oc2cc(O)cc(O)c12	none (no result: BAZ2B inh, G9a inh)
COc1cccc(C(c2sc3nc(-c4ccco4)nn3c2O)N2CCCC2)c1 (centres undefined)	G9a inh 14µM (no result: PLK1 PBD inh)
COc1ccc(-n2c(Cn3nnc4ccccc43)nnc2SCC(=O)O)cc1	none (no result: BAZ2B inh)
Cc1ccc(C2C(/C=C3/SC(=S)NC3=O)=C(c3cccs3)Oc3ccccc32)cc1 (centres undefined)	BAZ2B inh 25.1µM, HP1b binding inh inconclusive, 12-LOX inh inconclusive, JMJD2A Tudor 35.5µM, PLK1 PBD inh inconclusive, G9a inh 31.6µM
CCCCCCn1c(COc2ccccc2F)nnc1SCC(=O)N1c2ccccc2NC(=O)C1(C)C	BAZ2B inh inconclusive
O=C(COC(=O)c1cccnc1)Nc1cccc(Cl)c1	G9a inh inconclusive
COc1ccc(-c2ccnc3nc(CCC4CCCC4)nn23)cc1OC	none (no result: BAZ2B inh, HP1b binding inh, JMJD2A Tudor, PLK1 PBD inh, G9a inh)
N=C1/C(=C/c2cccs2)C(=O)N=C2SN=C(SCc3ccccc3)N12	BAZ2B inh inconclusive, 12-LOX inh inconclusive, JMJD2A Tudor inconclusive, PLK1 PBD inh 27µM
CCc1ccccc1NC(=O)N1CCC(OC2CCN(S(C)(=O)=O)CC2)CC1	none (no result: BAZ2B inh, HP1b binding inh, JMJD2A Tudor, PLK1 PBD inh, G9a inh)
CCN(CC(=O)NC1CCCC1)S(=O)(=O)c1ccc(C)cc1	12-LOX inh inconclusive
CC(=O)Nc1ccc(C2=NN(CC#N)C(=O)SC2)cc1	none
c1ccc(OCc2nn3c(C4CCCCC4)nnc3s2)cc1	PLK1 PBD inh inconclusive, G9a inh inconclusive
C/C(=N\OCC(=O)OCC(=O)N(C)c1ccccc1)c1ccc2c(c1)OCO2	BAZ2B inh 79µM
S=C1NCCc2ccc(Cl)cc2C1c1ccccc1Cl (centres undefined)	BAZ2B inh 45µM, 12-LOX inh 32µM, JMJD2A Tudor inconclusive, G9a inh inconclusive
CC(C)c1nc2ccc(Br)cn2c1NC1CCCC1	BAZ2B inh inconclusive, G9a inh 44.7µM
CCCCCCCCN1C(=O)[C@H](CC(=O)NCc2ccc(C)o2)C[C@@]2(C(=O)OC)CCCCC=C12	12-LOX inh 35µM (no result: BAZ2B inh, HP1b binding inh, JMJD2A Tudor, G9a inh)
O=C(Nc1cc(Cl)cc(Cl)c1)c1ccc2c3c(cccc13)CC2	none (no result: BAZ2B inh, HP1b binding inh, JMJD2A Tudor, PLK1 PBD inh, G9a inh)
COc1ccccc1C(=O)N/C(=C\c1ccccc1)C(=O)NC(C)C(=O)O (centres undefined)	none
c1ccc(-c2nccc(-c3ccc4c(c3)OCO4)n2)cc1	none
O=c1c2oc3ccccc3c2[nH]c(=S)n1-c1ccccc1	12-LOX inh inconclusive, JMJD2A Tudor inconclusive, PLK1 PBD inh 27µM, G9a inh 8.9µM
O=C1/C(=C/C=C/c2ccco2)SC(=S)N1c1ccc(O)cc1	BAZ2B inh 32µM, HP1b binding inh 28µM, PLK1 PBD inh inconclusive, G9a inh 13µM
O=C(Nc1ccc(N2CCCCC2)cc1)C1CCCN1S(=O)(=O)c1ccc(F)cc1 (centres undefined)	BAZ2B inh inconclusive, JMJD2A Tudor inconclusive
C=CCc1ccc(OCC(O)CN2CCN(Cc3ccc(Cl)cc3)CC2)c(OC)c1 (centres undefined)	BAZ2B inh inconclusive, 12-LOX inh inconclusive, G9a inh 50.1µM
Cc1c(C(=O)NCc2ccccc2Cl)sc2nc3n(c(=O)c12)CCC3	none (no result: PLK1 PBD inh)
COCCSc1nnc(NC(=O)C2CC(=O)N(c3ccc(OC)cc3)C2)s1 (centres undefined)	none
COc1ccc2nc(NC(=O)Nc3cccc4ccccc34)sc2c1	none
O=C1[C@@H]2[C@@H](CN3CN(c4ccccc4)N=C(c4ccccc4)[C@@]23c2ccccc2)C(=O)N1c1ccccc1	HP1b binding inh inconclusive, JMJD2A Tudor 89µM (no result: BAZ2B inh, G9a inh)
O/C(=C\c1nc2ccccc2[nH]1)c1cccs1	12-LOX inh inconclusive, G9a inh 25µM
CC(=O)C1=C(C)OC(N)=C(C#N)C1c1cccc2ccccc12 (centres undefined)	12-LOX inh inconclusive (no result: G9a inh)
NS(=O)(=O)c1ccc(NC(=S)NC2CCCC2)cc1	12-LOX inh inconclusive, G9a inh 8.91µM
CN=C1S/C(=C\c2ccc(Cl)cc2)C(=O)N1C	none
CC1CCN(CCOCCOc2ccc(Br)cc2Cl)CC1	BAZ2B inh inconclusive, HP1b binding inh inconclusive, 12-LOX inh inconclusive, JMJD2A Tudor 2.82µM, G9a inh 8.91µM
NC1=NC(=O)/C(=C/c2cccc(-c3ccc(S(N)(=O)=O)cc3)c2)S1	BAZ2B inh inconclusive, G9a inh 35µM
COC(=O)c1[nH]c2ccccc2c1NC(=O)CN1CCN(c2cccc(OC)c2)C(C)C1 (centres undefined)	BAZ2B inh inconclusive, HP1b binding inh inconclusive, JMJD2A Tudor 16µM
O=C(CCC1CCCCC1)Nc1nnc(C(F)(F)F)s1	none (no result: G9a inh)
